# PKA-R1A act = PKA-R1A complex activation | PKA-R1A dissociation, Cy5-IP20 fluorescence polarization; scaled: DMSO 0%, 113 µM cGMP 100% | activation, % at 11.4 µM | hit rate 0.083% among 340,000 | AID 504707;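 active = percent activation above the mean of all tested compounds plus 3 SD, cut at about 19% in these data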;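 also: higher means more PKAc released from R1A so a rise in polarization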
# PKA-R2B act = activators of human PKA-R2B complex | activation, % at 11.4 µM | hit rate 0.079% among 340,000 | PKA-R2B holoenzyme dissociation, Cy5-IP20 fluorescence polarization; R2B truncated from residue 108, S112A mutant; 0% DMSO only, 100% 113 µM cGMP | P22694+P31323;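 active = activation above a cutoff set at the mean over all compounds plus 3 SD, cut at about 18% in these data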;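 also: higher means more holoenzyme dissociation and a rise in polarization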
# Target sequence (P31323 whole entry, looked up, other chains not shown, the tested form may be a part): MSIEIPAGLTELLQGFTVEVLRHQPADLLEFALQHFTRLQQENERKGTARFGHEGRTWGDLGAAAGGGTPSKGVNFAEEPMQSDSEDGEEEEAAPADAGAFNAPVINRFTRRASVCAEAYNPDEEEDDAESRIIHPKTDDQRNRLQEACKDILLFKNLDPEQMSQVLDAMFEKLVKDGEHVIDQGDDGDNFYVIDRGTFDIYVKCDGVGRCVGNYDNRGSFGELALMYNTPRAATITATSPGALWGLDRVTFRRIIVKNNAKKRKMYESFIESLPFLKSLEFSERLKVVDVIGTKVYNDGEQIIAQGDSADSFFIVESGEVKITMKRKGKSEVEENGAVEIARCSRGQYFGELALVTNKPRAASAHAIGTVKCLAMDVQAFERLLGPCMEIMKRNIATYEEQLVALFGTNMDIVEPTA
# MsrA act = activates bovine MsrA enzyme. purified bovine MsrA, absorbance read-out. activation, % at 10.6 µM. hit rate 0.3% among 360,000. AID 602163; in the data active = activation above about 7.5%
# MsrA inhibitor = inhibitors of bovine MsrA; purified bovine MsrA, absorbance read-out; AID 651718; hit rate 0.75% among 360,000; inhibition, % at 15.5 µM; in the data active = inhibition above about 4.5%
# Hits are given with their value; i = inactive; nt = not tested or not shown. In the library only some 1.1% were active in any assay of this set; here they are far more common.
SMILES,PKA-R1A act,PKA-R2B act,MsrA act,MsrA inhibitor
COCC(=O)/C=C1\Sc2ccccc2N1C,i,i,i,5.1
CCc1cc2c(nc1CC)CCCN2Cc1ccc(Br)cc1,nt,nt,nt,i
CC(C)CCOc1ccc(/C=N/N2C(=O)CSC2=S)cc1,i,i,i,i
CC(=O)Nc1ccc(S(=O)(=O)C(C#N)c2nc3ccccc3nc2NCCCO)cc1 (centres undefined),i,i,i,4.6
COc1ccc(C(=O)Nc2ccccc2-c2nnn(CC(=O)Nc3ccc4c(c3)OCCO4)n2)cc1,i,i,8.5,i
COc1ccc(N(CC(=O)N/N=C/c2ccc(N(C)C)cc2)S(=O)(=O)c2ccccc2)cc1,i,i,i,4.6
Cc1cc(C)cc(NC(=O)C2CCN(S(=O)(=O)c3ccc4[nH]c(=O)ccc4c3)CC2)c1,i,i,i,i
O=C(CCc1nc2ccccc2s1)OCc1ccccc1F,i,i,i,i
CC(/C=N/NC(=O)c1ccncc1)=C\c1ccccc1,i,i,i,5.2
Cc1noc(NS(=O)(=O)c2ccc(NC(=O)Cc3ccc([N+](=O)[O-])cc3)cc2)c1C,i,i,i,i
N#CC1=C(N)Oc2cc(O)ccc2C1c1cccnc1 (centres undefined),i,i,i,i
Cc1cc(-c2ccc(Cl)cc2)n2nc(N)nc2n1,i,i,i,i
O=C1C=CC(=O)N1c1ccc(OC(F)F)cc1,i,i,i,47
Cc1cc(NC(=O)CCC(=O)N(c2cccc(F)c2)C(C(=O)NC2CCCC2)c2ccccc2)no1 (centres undefined),i,i,i,i
COC1=CC(=O)c2ccccc2C1=O,i,i,14,nt
C=CCN=C1NC(c2ccc(Cl)cc2)C(C(=O)OC)=C(C)N1Cc1ccccc1C(F)(F)F (centres undefined),nt,nt,nt,i
COc1ccc([C@H]2CC(=O)C=C(c3ccc(Cl)c(C(F)(F)F)c3)C2)cc1,i,i,i,i
Cn1c(=O)c2c(nc(SCC(=O)O)n2Cc2cccc(C(F)(F)F)c2)n(C)c1=O,i,i,i,i
CC(=O)CSc1ccc(-c2nc3ccccc3[nH]2)cn1,i,i,i,i
Cc1ccc2nc(NC(=O)c3ccco3)sc2c1,i,i,i,i
CCOc1cc(/C=N/NC(=O)c2cccc(S(=O)(=O)N3CCCC3)c2)ccc1OCC(=O)N(C)C,i,i,i,i
O=c1[nH]c(CN2CCN(S(=O)(=O)c3cccs3)CC2)nc2c(Br)cc(Br)cc12,i,i,i,i
Cc1ccsc1/C=N/NC(=O)C1CC(=O)N(c2ccccc2)C1 (centres undefined),i,i,i,i
Cc1cc2c(c(=O)o1)[C@@]1(C(=O)N(C)c3cc(Br)ccc31)C1=C(CCCC1=O)O2,nt,nt,nt,i
COc1ccc(OC)c(C(=O)COC(=O)COc2ccccc2)c1,i,i,i,i
SMILES,PKA-R1A act,PKA-R2B act,MsrA act,MsrA inhibitor
CC(=O)Nc1ccc(/C=C(\C#N)C(=O)NC2CCCCC2)cc1,i,i,i,4.6
COc1ccc(C2C3=C(CC(c4ccco4)CC3=O)Nc3ccccc3N2C(C)=O)cc1 (centres undefined),i,i,i,5.3
Clc1ccc(-c2nnnn2-c2ccc(Cl)c(Cl)c2)cc1Cl,i,i,i,16
CCOC(=O)c1nnn(-c2nonc2N)c1CSc1ccccc1,i,i,i,i
COc1cc(/C=N/NC(=O)c2sc(N)c(C#N)c2C)ccc1O,i,i,i,8.4
O=C(Oc1ccc2c(-c3ccccc3)cc(=O)oc2c1)C1CCCCC1,i,i,i,19
O=C1c2cccc3c([N+](=O)[O-])ccc(c23)C(=O)N1Cc1cccnc1,i,i,i,7.9
CCCCNC(=S)N/N=C/c1ccc(C)s1,i,i,i,4.7
O=C(NN=Cc1ccc(F)cc1)c1ccccc1NS(=O)(=O)c1cccs1,i,i,i,i
O=C(NCc1ccccc1)[C@H]1CCCN1C(=O)[C@H]1CCCN1C(=O)c1cccc(Cl)c1,nt,nt,nt,i
O=C(N/N=C/c1ccncc1)c1cccs1,i,i,i,nt
Cc1cc(C(=O)Nc2nnc(-c3ccccc3)s2)no1,i,i,i,4.6
Cc1c(N2C(=O)/C(=C/c3ccccc3)SC2=S)c(=O)n(-c2ccccc2)n1C,i,i,i,4.5
CC(O)(CS(=O)(=O)Cc1ccccc1)C(=O)Nc1cccc(C(F)(F)F)c1 (centres undefined),i,i,10,i
CCOC(=O)c1nnn(-c2nonc2N)c1CSc1ccccn1,i,i,8.0,i
Nc1nc2c(ncn2[C@@H]2O[C@H](C(=O)NCCCN3CCCC3=O)[C@@H](O)[C@H]2O)c(=O)[nH]1,nt,nt,nt,i
CCN(CC)c1nc(N)c2c(N)nc3c(c2c1C#N)CC(c1ccccc1)O3 (centres undefined),i,i,i,6.3
COc1cc(/C=N/NC(=O)c2cccc(N3CCCC3=O)c2)ccc1O,i,i,i,5.4
CC(C)Oc1ccc(-c2cc(C(=O)NCCN3CCOCC3)c3ccccc3n2)cc1,i,i,i,4.6
CN(C)c1ccc(/C=N/NC(=O)c2ccc(Cl)cc2)cc1,i,i,i,i
CC(=O)CSc1ccc(-c2nc3cc(C)c(C)cc3[nH]2)cn1,i,i,i,4.7
Fc1cnc(N2CCOCC2)nc1N1CCOCC1,i,i,i,i
O=C(COC(=O)c1cc(-c2ccc(Cl)s2)nc2ccccc12)NCc1ccco1,i,i,i,4.6
COc1cc(CC(=O)NCc2ccc3c(c2)OCO3)cc(OC)c1OC,i,i,i,i
CC(C)CCNC(=O)[C@@H](Cc1ccccc1)NC(=O)[C@H]1O[C@@H](n2ccc(=O)[nH]c2=O)[C@H](O)[C@@H]1O,nt,nt,nt,i
SMILES,PKA-R1A act,PKA-R2B act,MsrA act,MsrA inhibitor
CC(C)C[C@H]1CN([C@@H](Cc2ccccc2)CN2CCC[C@@H]2CN2C(=O)C(=O)NC[C@@H]2Cc2ccccc2)C(=O)C(=O)N1CC1CCCCC1,nt,nt,i,i
CC1CN(c2nn3c(=O)c4ccccc4nc3c3ccccc23)CC(C)O1 (centres undefined),i,i,9.7,i
Cc1cc2c(nc1C)CCCN2Cc1ccc(Br)cc1,nt,nt,nt,i
CC(=O)NC(=S)Nc1ccc(NC(=S)NC(=O)/C=C/c2ccco2)cc1,i,i,i,i
CCOC(=O)/C(C#N)=C/c1ccc(-c2ccsc2C(=O)OC)o1,i,i,i,i
O=C(/C=C/c1ccco1)NC(=S)NNC(=O)c1ccco1,i,i,i,6.6
C=CCN1C(=O)c2n[nH]c(C(C)C)c2C1c1ccc(C)cc1 (centres undefined),nt,nt,nt,i
COc1cc(C[C@H](C)[C@H](C)Cc2ccc3c(c2)OCO3)ccc1O,i,i,16,nt
CC(C)C[C@H]1CNC(=S)N1C[C@H]1CCCN1C[C@H](CC(C)C)N1C[C@H](Cc2ccc(O)cc2)N(CC2CCCCC2)C1=S,nt,nt,i,i
COc1ccc(C(=O)c2c(C(F)(F)F)oc3c2C(=O)c2ccccc2C3=O)cc1OC,i,i,i,47
NC(=O)N=Nc1c(O)[nH]c2ccc([N+](=O)[O-])cc12,i,i,i,i
O=C1CN(C(=O)COC(=O)c2cccs2)c2ccccc2N1,i,i,i,i

# Bioassay records: PubChem BioAssay, The Scripps Research Institute Molecular Screening Center
